The source of these data is PubChem BioAssay.

Test [1] concerns Wnt5a (protein binding on small-molecule microarray). Nature of the test: Wnt5a binders on small-molecule microarray, primary screen, biophysical, 635/667 nm fluorescence (AID 1142).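 Note: fluorescence read at 667 nm with signal to noise per printed feature.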 To be noted: 635 nm fluorescence, higher = more signal.
A short description of test [2]: cell viability in Huh7 cells, primary screen, cytotoxicity control for HCV replication inhibitor project, CellTiter-Glo luminescence, basal, 48 h (AID 1143).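 Note: Huh7 hepatoma cells carrying a hepatitis C replication reporter with no stimulus; test concentration not given here.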 The conditions noted are these: Huh7 HCV replicon, higher = more signal, called active from +8 up or from −8 down. On the technique in general: ATP-based viability assays read luminescence as a measure of living cells.

The nature of test [3]: P. aeruginosa biofilm formation inhibitors, primary screen, PAO1 strain, BacTiter-Glo luminescence, LB-PBS (AID 1144). The conditions noted are these: 12 h, higher = more signal.
Test [4] is described as follows: CREB reporter modulators without forskolin, primary screen, cell-based, PC12, CRE-LacZ reporter, unstimulated (AID 1145). To be noted: no forskolin, luminescence, 4.5 h, higher = more signal, called active from +8 up or from −8 down.
Test [5] can be described thus: CREB reporter modulators under forskolin, primary screen, cell-based, PC12, CRE-LacZ reporter, forskolin-stimulated (AID 1146).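 Note: PC12 cells with 6xCRE LacZ reporter stimulated by forskolin 10 µM; beta-galactosidase reporter signal reflecting CREB driven transcription.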 To be noted: luminescence, 4.5 h, higher = more signal, called active from +8 up or from −8 down.
Test [6] has as its target Streptavidin (Streptomyces avidinii) (UniProt P22629). Nature of the test: streptavidin binders on small-molecule microarray, primary screen, artefact control for SMM compound annotation, biophysical, 635/667 nm fluorescence (AID 1147).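 Note: signal reflects streptavidin binding to arrayed compounds as a control protein.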 The conditions noted are these: streptavidin binding, higher = more signal.
Test [7] is described as follows: small-molecule binders of probe aInhba, primary screen, biochemical, small-molecule microarray, 635/667 nm fluorescence (AID 1148).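 Note: score merges 667nm spot fluorescence with signal-to-noise for antibody binding to printed compounds.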 To be noted: higher = more signal.
Test [8] concerns the target Torsin-1A (Homo sapiens) (UniProt O14656). The test can be described thus: torsin A binders from cell lysate, primary screen, small-molecule microarray, wild-type, 635/667 nm (AID 1149). The conditions noted are these: COS7 hTOR1A-WT lysate, 635 nm fluorescence, higher = more signal.
Test [9] has the same target. The test can be described thus: small-molecule binders of mutant TOR1A in lysate, primary screen, cell lysate, small-molecule microarray, COS7 lysate, 635/667 nm fluorescence (AID 1150).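 Note: score pools 667 nm emission and signal to noise measuring lysate protein binding.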 To be noted: COS7 hTOR1A mutant lysate, 635 nm fluorescence, higher = more signal.
The subject of test [10] is Sonic hedgehog protein (Shh). The test can be described thus: small-molecule binders of Shh protein, primary screen, biochemical, small-molecule microarray, 635/667 nm fluorescence (AID 1151).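 Note: Shh protein binding to compounds spotted on small-molecule microarray slides; score combines spot fluorescence intensity with signal-to-noise across triplicate slides.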 The conditions noted are these: small-molecule microarray binding, 635 nm fluorescence; higher = more signal.

Activity calls are given as the source filed them. Unless noted, the rule behind the calls is not given here.

Chain of Streptavidin (Streptomyces avidinii) (P22629 whole entry, looked up): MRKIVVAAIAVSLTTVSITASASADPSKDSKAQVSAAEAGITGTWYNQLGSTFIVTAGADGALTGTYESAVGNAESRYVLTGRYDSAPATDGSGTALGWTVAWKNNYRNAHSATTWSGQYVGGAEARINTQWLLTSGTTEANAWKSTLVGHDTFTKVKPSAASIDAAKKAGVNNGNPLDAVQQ
Chain of Torsin-1A (Homo sapiens) (O14656 whole entry, looked up): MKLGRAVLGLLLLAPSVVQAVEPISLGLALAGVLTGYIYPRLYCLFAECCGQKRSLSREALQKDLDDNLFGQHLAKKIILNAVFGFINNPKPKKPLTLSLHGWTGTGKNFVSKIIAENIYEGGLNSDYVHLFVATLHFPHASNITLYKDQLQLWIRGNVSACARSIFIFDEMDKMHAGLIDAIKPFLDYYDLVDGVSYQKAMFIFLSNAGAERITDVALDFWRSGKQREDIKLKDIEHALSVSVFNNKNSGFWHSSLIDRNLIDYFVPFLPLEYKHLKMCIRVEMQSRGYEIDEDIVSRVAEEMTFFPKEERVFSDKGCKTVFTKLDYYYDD

On to `O=C1C[C@@](C(=O)NC2CC2)(c2ccc([N+](=O)[O-])cc2)[C@@H](c2ccc(CO)cc2I)N1C1CCCCC1`, for which the composite z-score was 0.693 in [1]; 1.38 in test [6]; 0.0785 in test [7]; 0.207 in [8]; 0.461 in test [9]; 2.09 in test [10]. Further, the z-score in test [2] is -3.54 (inactive); in test [3], -0.691 (inactive); in test [4], 0.495 (inactive); in [5] it was 0.714 (inactive).

For `C=C(COC)C(=O)CC[C@@H](OC(C)=O)c1ccc(CO)o1`, the composite z-score in [1] is 0.111; in test [6] it was -0.374; in [7] it was 0.138; in [8] it was 0.463; in [9], 1.06; in test [10], 2.14. Moreover, the z-score in test [2] was 0.622 (inactive); in [3], -0.238 (inactive); in test [4] it was 0.363 (inactive); in test [5] it was 0.283 (inactive).

In the case of `C=C(CCCC)/C(=C/C[C@@H](OC(=O)c1ccncc1)c1ccc(OCCO)cc1)c1cc(C(=O)OC)ccc1OC`, the composite z-score in test [1] is -0.109; in [6] it was 0.378; in test [7], -0.128; in test [8], 0.0383; in test [9], 0.111; in [10], 1.41. In addition, the z-score in test [2] was -1.43 (inactive); in [3], -0.0194 (inactive); in [4], 2.32 (inactive); in test [5], 1.99 (inactive).

In the case of `C=C(CCCC)/C(=C/C[C@@H](OC(C)=O)c1ccc(OCCO)cc1)c1cnc2ccccc2c1`, the composite z-score in test [1] is -0.0157; in test [6], 0.514; in [7], -0.0405; in test [8], -0.197; in [9], 0.101; in [10], 1.77. Also, the z-score is -0.842 (inactive) in test [2], -1.02 (inactive) in [3], 1.21 (inactive) in test [4] and -0.438 (inactive) in test [5].

`COCCOC(=O)N1C(=O)[C@@]2(c3cc(C#CCCO)ccc31)[C@H](C(N)=O)[C@H]1C(=O)O[C@H](c3ccccc3)[C@H](c3ccccc3)N1[C@@H]2c1ccc(O)cc1`: the composite z-score in test [1] is 0.186; in test [6], -0.36; in test [7], -0.163; in test [8], -0.192; in test [9], -0.176; in [10], -0.412. Besides, the z-score in test [2] was 0.505 (inactive); in test [3], 0.676 (inactive); in [4] it was -0.602 (inactive); in test [5], -0.702 (inactive).

Consider `COC(=O)[C@@]1(Cc2ccc(F)cc2)[C@H]2c3cc(C(=O)N(C)C)n(Cc4ccc(Cl)c(C(F)(F)F)c4)c3C[C@H]2CN1C(=O)c1ccccc1`, for which the composite z-score was 0.156 in test [1]; 2.37 in test [6]; 0.588 in test [7]; 0.146 in [8]; 0.751 in [9]; -0.823 in test [10]. Also, the z-score is -2.95 (inactive) in [2], 0.44 (inactive) in [3], 1.34 (inactive) in test [4] and 0.778 (inactive) in test [5].

Regarding `COc1cc2c(cc1O)C(C1CC1)N(Cc1sc3ccccc3c1Cl)CC2` (stereo not given), the composite z-score was -0.207 in test [1]; 0.583 in [6]; -0.024 in test [7]; 1.45 in [8]; 0.982 in test [9]; -0.206 in test [10]. Also, the z-score was -5.05 (inactive) in test [2], 1.26 (inactive) in test [3], -0.671 (inactive) in test [4] and 1.82 (inactive) in [5].

In the case of `CN1C(=O)C2C=CC(C(O)C3CC=CCC3)N(N(c3ccccc3)c3ccccc3)C2C1=O` (stereo not given), the composite z-score was 0.155 in test [1]; 0.184 in [6]; 0.027 in test [7]; 0.36 in test [8]; -0.368 in test [9]; 0.0122 in [10]. In addition, the z-score in test [2] was 0.909 (inactive); in test [3] it was 0.472 (inactive); in [4], 0.629 (inactive); in test [5], 0.47 (inactive).

Consider `C=CC1(C(=O)OC)CC=C(C(=O)OC)CC1` (stereo not given), for which the composite z-score in test [1] is 0.181; in test [6], 0.596; in [7], -0.154; in test [8], 0.226; in test [9], 0.823; in test [10], 0.434. Further, the z-score in test [2] was -1.3 (inactive); in test [3], 0.132 (inactive); in test [4] it was 0.332 (inactive); in test [5] it was 0.0857 (inactive).

`COCCOC(=O)N1C(=O)[C@@]2(c3ccccc31)[C@H](c1ccccc1OCCO)N1[C@H](c3ccccc3)[C@H](c3ccccc3)OC(=O)[C@H]1[C@@H]2C(=O)N1CCN(c2ncccn2)CC1`: the composite z-score in test [1] was -0.0525; in [6], 0.498; in test [7], -0.0102; in [8], 0.447; in test [9], 0.489; in test [10] it was 1.34. In addition, the z-score is -2.08 (inactive) in test [2], 0.235 (inactive) in test [3], -0.0688 (inactive) in [4] and 3.84 (inactive) in [5].

For the compound `O=C(N1CCCCC1)[C@]1(Cc2ccccc2)N=C(c2ccc(OCCCO)cc2)O[C@@H]1c1ccccc1`, the composite z-score in test [1] is 0.33; in test [6], 0.997; in test [7], 0.0074; in test [8], 1.03; in test [9], 0.0081; in [10], -0.412. Moreover, the z-score in test [2] was -6.07 (inactive); in [3], -0.759 (inactive); in [4], 0.558 (inactive); in test [5], 0.182 (inactive).

Consider `CC(C)NC(=O)[C@@H]1c2ccccc2C(=O)N(C2Cc3ccccc3C2)[C@H]1c1ccc(CO)cc1`, for which the composite z-score in test [1] was -0.0402; in test [6], 0.251; in [7] it was -0.128; in test [8], -0.232; in [9] it was 0.474; in [10], 0.231. Further, the z-score was -1.09 (inactive) in test [2], -0.737 (inactive) in [3], 0.441 (inactive) in test [4] and -1.35 (inactive) in test [5].

Turning to `C=CC[C@]1(C(=O)NCCCOC)N=C(c2ccc(OCCCO)cc2)O[C@H]1c1ccccc1CN=[N+]=[N-]`, the composite z-score is 1.11 in test [1]; 0.828 in [6]; 0.149 in [7]; 0.883 in [8]; 0.749 in [9]; -0.0138 in [10]. In addition, the z-score in [2] is -1.34 (inactive); in test [3], 0.162 (inactive); in test [4] it was 1.49 (inactive); in test [5], -1.41 (inactive).

Consider `CO[C@H]1O[C@H](CO)[C@@H](OC(=O)Nc2ccc(Oc3ccccc3)cc2)[C@H](OC(=O)Nc2ccc3c(c2)OCO3)[C@H]1OC(=O)Nc1ccc2c(c1)OCO2`, for which the composite z-score is 0.636 in [1]; 0.412 in test [6]; 0.443 in test [7]; 0.387 in test [8]; 0.661 in test [9]; 1.41 in test [10]. For the same compound, the z-score in test [2] is -1.48 (inactive); in [3], -0.822 (inactive); in test [4], 1.09 (inactive); in [5] it was -0.922 (inactive).
